According to the antibiotic and cytotoxicity screens of Wong et al. (2023):
In all, about 39,000 compounds went through this assay and about 1,500 (3.8%) were called active. The full list was thinned out, with actives kept by preference.

These compounds were tested on HSkMC (human skeletal muscle cells) (assay: cytotoxicity call (relative viability < 0.9)). Conditions: 10 µM.

Row | Structure (SMILES) | cytotoxicity call
1 | C[C@H]1CCCCO[C@H](CN(C)C(=O)Nc2ccc(F)cc2)[C@@H](C)CN([C@@H](C)CO)C(=O)c2cc(NC(=O)Nc3ccc(F)cc3)ccc2O1 | inactive
2 | C[C@@H]1CN([C@@H](C)CO)C(=O)c2cccc(NC(=O)c3nc4ccccc4s3)c2O[C@@H]1CN(C)S(=O)(=O)c1cn(C)cn1 | inactive
3 | C[C@@H]1CN([C@H](C)CO)C(=O)Cc2cc(NC(=O)Nc3ccc(C(F)(F)F)cc3)ccc2O[C@@H]1CN(C)Cc1ccncc1 | inactive
4 | C[C@@H]1CCCCO[C@@H](CN(C)S(=O)(=O)c2cccs2)[C@@H](C)CN([C@H](C)CO)C(=O)c2cc(NC(=O)Nc3ccc(C(F)(F)F)cc3)ccc2O1 | inactive
5 | COc1ccc(S(=O)(=O)Nc2ccc3c(c2)C(=O)N([C@H](C)CO)C[C@@H](C)[C@H](CN(C)S(=O)(=O)c2ccc(F)cc2)O3)cc1 | inactive
6 | C[C@H]1CCCCO[C@H](CN(C)Cc2ccc3c(c2)OCO3)[C@@H](C)CN([C@@H](C)CO)C(=O)c2cc(NC(=O)Nc3ccc(C(F)(F)F)cc3)ccc2O1 | active
7 | C[C@@H]1CCCCO[C@H](CN(C)Cc2ccc(C(=O)O)cc2)[C@@H](C)CN([C@H](C)CO)C(=O)c2cc(NS(=O)(=O)c3ccc(Cl)cc3)ccc2O1 | inactive
8 | COc1ccc(CN(C)C[C@@H]2OCCCC[C@H](C)Oc3ccc(NC(=O)Nc4ccc(F)cc4)cc3C(=O)N([C@H](C)CO)C[C@@H]2C)cc1 | inactive
9 | C[C@H]1CCCCO[C@H](CN(C)C(=O)Cc2ccccc2)[C@@H](C)CN([C@@H](C)CO)C(=O)c2cc(NS(=O)(=O)c3ccc(Cl)cc3)ccc2O1 | active
10 | C[C@@H]1CCCCO[C@H](CN(C)Cc2ccc3c(c2)OCO3)[C@@H](C)CN([C@H](C)CO)C(=O)c2cc(NC(=O)Nc3cccc4ccccc34)ccc2O1 | inactive
11 | C[C@@H]1CN([C@@H](C)CO)S(=O)(=O)c2ccc(C#Cc3ccccc3F)cc2O[C@@H]1CN(C)C(=O)c1ccc2c(c1)OCO2 | inactive
12 | COc1ccc(S(=O)(=O)Nc2ccc3c(c2)C(=O)N([C@@H](C)CO)C[C@H](C)[C@@H](CN(C)Cc2ccc(C(F)(F)F)cc2)OCCCC[C@@H](C)O3)cc1 | inactive
13 | Cc1noc(C)c1S(=O)(=O)Nc1ccc2c(c1)CC(=O)N([C@H](C)CO)C[C@@H](C)[C@H](CN(C)Cc1ccc(-c3ccccc3)cc1)O2 | inactive
14 | C[C@H](CO)N1C[C@H](C)[C@H](CN(C)S(=O)(=O)c2cn(C)cn2)Oc2ccc(NS(=O)(=O)c3ccccc3)cc2CC1=O | inactive
15 | C[C@H](CO)N1C[C@H](C)[C@H](CN(C)S(=O)(=O)c2cccs2)Oc2c(NC(=O)Nc3cccc4ccccc34)cccc2C1=O | inactive
16 | Cc1noc(C)c1S(=O)(=O)N(C)C[C@@H]1Oc2ccc(NS(=O)(=O)c3ccc(Cl)cc3)cc2C(=O)N([C@H](C)CO)C[C@@H]1C | inactive
17 | Cc1noc(C)c1NC(=O)Nc1ccc2c(c1)C(=O)N([C@@H](C)CO)C[C@@H](C)[C@@H](CN(C)C(=O)C1CCCCC1)OCCCC[C@H](C)O2 | inactive
18 | COc1ccc(S(=O)(=O)Nc2ccc3c(c2)CC(=O)N([C@@H](C)CO)C[C@@H](C)[C@@H](CN(C)S(=O)(=O)c2c(C)noc2C)O3)cc1 | inactive
19 | Cc1noc(C)c1S(=O)(=O)Nc1ccc2c(c1)C(=O)N([C@H](C)CO)C[C@@H](C)[C@@H](CN(C)C)OCCCC[C@H](C)O2 | inactive
20 | C[C@H](CO)N1C[C@H](C)[C@@H](CN(C)Cc2ccc3c(c2)OCO3)Oc2cc(C#CCN(C)C)ccc2S1(=O)=O | inactive
21 | O=C(Cn1ccc([N+](=O)[O-])n1)n1cccn1 | inactive
22 | COc1ccc(C(=O)NCC(=O)O)cc1 | inactive
23 | C[C@@H]1CN([C@H](C)CO)C(=O)Cc2cc(NC(=O)Nc3ccc4c(c3)OCO4)ccc2O[C@@H]1CN(C)Cc1ccc(C(=O)Nc2ccccc2N)cc1 | inactive
24 | C[C@H](CO)N1C[C@H](C)[C@H](CN(C)C(=O)Nc2ccc3c(c2)OCO3)Oc2ccc(NC(=O)Nc3ccc(C(F)(F)F)cc3)cc2C1=O | inactive

Row | Structure (SMILES) | cytotoxicity call
25 | C[C@@H]1CCCCO[C@@H](CN(C)C(=O)Nc2ccccc2)[C@@H](C)CN([C@H](C)CO)C(=O)c2cc(NC(=O)Nc3ccc4c(c3)OCO4)ccc2O1 | inactive
26 | C[C@@H]1CN([C@@H](C)CO)C(=O)c2cc(NS(=O)(=O)c3ccc(F)cc3)ccc2O[C@@H](C)CCCCO[C@@H]1CN(C)C(=O)Nc1ccccc1 | inactive
27 | COc1ccc(CN(C)C[C@H]2OCCCC[C@@H](C)Oc3ccc(NS(=O)(=O)c4ccc(OC)cc4)cc3C(=O)N([C@@H](C)CO)C[C@H]2C)cc1 | inactive
28 | C[C@@H]1CN([C@@H](C)CO)C(=O)c2cc(NC(=O)Nc3cccc4ccccc34)ccc2O[C@@H](C)CCCCO[C@H]1CN(C)CC1CCCCC1 | active
29 | CCCCCCCc1c(C)c(O)cc2c1[nH]c1ccccc12 | inactive
30 | C[C@@H]1CN([C@@H](C)CO)C(=O)Cc2cc(NS(=O)(=O)c3cccs3)ccc2O[C@@H]1CN(C)Cc1ccc(-c2ccccc2)cc1 | inactive
31 | C[C@H]1CN([C@@H](C)CO)C(=O)Cc2cc(NC(=O)Nc3ccccc3)ccc2O[C@@H]1CN(C)Cc1ccc(C(F)(F)F)cc1 | active
32 | COc1ccc2c3c(ccc2c1)-c1[nH]c2ccccc2c1CC3 | inactive
33 | CC(C)NC(=O)N(C)C[C@@H]1OCCCC[C@H](C)Oc2ccc(NC(=O)Nc3ccc(C(F)(F)F)cc3)cc2C(=O)N([C@H](C)CO)C[C@@H]1C | active
34 | COCC#Cc1cnc2c(c1)C(=O)N([C@@H](C)CO)C[C@@H](C)[C@H](CN(C)C(C)=O)O2 | inactive
35 | COc1ccc(S(=O)(=O)Nc2ccc3c(c2)C(=O)N([C@H](C)CO)C[C@H](C)[C@H](CN(C)S(=O)(=O)c2cn(C)cn2)OCCCC[C@H](C)O3)cc1 | inactive
36 | CN1CCCN=C1C=Cc1cccs1.O=C(O)c1cc2ccccc2c(Cc2c(O)c(C(=O)O)cc3ccccc23)c1O | inactive
37 | CCNC(=O)c1cc2c(c(-c3cccc(-c4cc5ccccc5o4)c3)n1)[C@@H](CCO)N(C(=O)NC(C)C)C2 | inactive
38 | C[C@H]1CN([C@@H](C)CO)C(=O)c2cccc(NC(=O)Nc3ccc(C(F)(F)F)cc3)c2O[C@@H]1CN(C)Cc1ccc(-c2ccccc2)cc1 | inactive
39 | CCn1nnc2c1CCN(S(=O)(=O)c1cn(C)cn1)[C@@H]2COC | inactive
40 | C[C@@H]1CCCCO[C@H](CN(C)C(=O)Nc2ccc3c(c2)OCO3)[C@@H](C)CN([C@H](C)CO)C(=O)c2cc(NC(=O)CCC(F)(F)F)ccc2O1 | inactive
41 | Cc1c(C(=O)Nc2ccc(Oc3ccnc4cc(OCC(C)(C)O)ccc34)c(F)c2)c(=O)n(-c2ccccc2)n1C | active
42 | O=C1c2ccncc2C(=O)N1CO | inactive
43 | C[C@@H]1CCCCO[C@H](CN(C)Cc2ccc(C(F)(F)F)cc2)[C@@H](C)CN([C@@H](C)CO)C(=O)c2cc(NS(=O)(=O)c3ccc(Cl)cc3)ccc2O1 | active
44 | C[C@@H]1CN([C@H](C)CO)C(=O)c2cc(NC(=O)c3ccncc3)ccc2O[C@@H](C)CCCCO[C@@H]1CN(C)S(=O)(=O)c1ccc(Cl)cc1 | inactive
45 | COc1ccccc1S(=O)(=O)N(C)C[C@@H]1OCc2cnnn2CCCC(=O)N([C@@H](C)CO)C[C@H]1C | inactive
46 | C[C@@H]1CN([C@H](C)CO)C(=O)c2cccc(NC(=O)c3ccc(-c4nccs4)cc3)c2O[C@H]1CN(C)C(=O)Nc1ccccc1 | inactive
47 | C=CC[C@@H](CC(=O)N[C@H](CO)Cc1ccccc1)C(=O)NC[C@H](OC(=O)[C@@H](CC=C)Cc1ccc(F)cc1)c1ccccc1 | active
